Source: PubChem BioAssay AID1159580 (chemical genetic matrix, 2015)
Among all 5,500 compounds or so, about 2,000 (36%) were called active. Not shown: some 18% with an inconclusive outcome. Cut-off read from the data, not from the text of the source: active = normalized growth mostly below about 0.91 (no sharp cut-off); inconclusive = no clear call, values can overlap the other calls; inactive = mostly above about 0.92. The list shows a part of the results.

Assay: chemical genetic growth profiling, strain panel (AID 1159580);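 note: tested at 20 µM; growth read once vehicle control cultures reached saturation at 30 °C; 1 = growth at the plate median or of vehicle wells; lower values mean less growth of the strain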
Conditions: growth OD

Measured: normalized growth

COc1ccc(C(=O)c2ccccc2O)c(O)c1
inactive: S. cerevisiae deletion strains, locus YJR066W, strain TOR1, hits give low values 0.901 | S. cerevisiae deletion strains, locus YKL009W, strain mrt4, hits give low values 0.895 | S. cerevisiae deletion strains, locus YKL068W, hits give low values 0.944 | S. cerevisiae deletion strains, locus YKL190W, strain CNB1, hits give low values 0.963 | S. cerevisiae deletion strains, locus YLL001W, strain dnm1, hits give low values 0.92 | S. cerevisiae deletion strains, locus YLR058C, strain SHM2, hits give low values 0.919 | S. cerevisiae deletion strains, locus YLR102C, strain apc9, hits give low values 0.948 | S. cerevisiae deletion strains, locus YLR113W, strain HOG1, hits give low values 0.907 | S. cerevisiae deletion strains, locus YLR268W, strain sec22, hits give low values 0.938 | S. cerevisiae deletion strains, locus YLR330W, strain CHS5, hits give low values 0.923 | S. cerevisiae deletion strains, locus YLR342W, strain FKS1 (second series), hits give low values 0.838 | S. cerevisiae deletion strains, locus YLR357W, strain rsc2, hits give low values 0.986 | S. cerevisiae deletion strains, locus YLR371W, strain rom2, hits give low values 0.91 | S. cerevisiae deletion strains, locus YML016C, strain PPZ1, hits give low values 0.93 | S. cerevisiae deletion strains, locus YML032C, strain rad52, hits give low values 0.923 | S. cerevisiae deletion strains, locus YMR078C, strain ctf18, hits give low values 0.913 | S. cerevisiae deletion strains, locus YMR125W, strain sto1, hits give low values 0.915 | S. cerevisiae deletion strains, locus YMR263W, strain SAP30, hits give low values 0.903 | S. cerevisiae deletion strains, locus YMR307W, strain GAS1, hits give low values 0.852 | S. cerevisiae deletion strains, locus YNL067W, strain RPL9B, hits give low values 0.892 | S. cerevisiae deletion strains, locus YNL128W, strain TEP1, hits give low values 0.948 | S. cerevisiae deletion strains, locus YNL183C, strain NPR1, hits give low values 0.908 | S. cerevisiae deletion strains, locus YNL250W, strain rad50, hits give low values 0.951 | S. cerevisiae deletion strains, locus YNL322C, strain KRE1, hits give low values 0.983 | S. cerevisiae deletion strains, locus YNR052C, strain pop2, hits give low values 0.96 | S. cerevisiae deletion strains, locus YOL006C, strain TOP1, hits give low values 0.564 | S. cerevisiae deletion strains, locus YOL012C, strain htz1 1.21 | S. cerevisiae deletion strains, locus YOR061W, strain CKA2, hits give low values 0.945 | S. cerevisiae deletion strains, locus YOR069W, strain VPS5, hits give low values 0.955 | S. cerevisiae deletion strains, locus YOR080W, strain dia2, hits give low values 0.919 | S. cerevisiae deletion strains, locus YOR136W, strain idh2, hits give low values 0.961 | S. cerevisiae deletion strains, locus YOR144C, strain elg1, hits give low values 0.938 | S. cerevisiae deletion strains, locus YOR231W, strain MKK1, hits give low values 0.958 | S. cerevisiae deletion strains, locus YOR316C, strain cot1, hits give low values 0.936 | S. cerevisiae deletion strains, locus YPL055C, strain LGE1, hits give low values 0.9 | S. cerevisiae deletion strains, locus YPL106C, strain sse1, hits give low values 0.935 | S. cerevisiae deletion strains, locus YPL241C, strain CIN2, hits give low values 0.972 | S. cerevisiae deletion strains, locus YPL256C, strain CLN2, hits give low values 0.918 | S. cerevisiae deletion strains, locus YPR119W, strain clb2, hits give low values 0.931 | S. cerevisiae deletion strains, locus YPR163C, strain tif3, hits give low values 0.968 | S. cerevisiae deletion strains, locus YPR167C, strain met16, hits give low values 0.925 | S. cerevisiae strains, strain wild type, hits give low values 0.951
active: S. cerevisiae deletion strains, locus YKL085W, strain MDH1 (second series), hits give low values 0.905 | S. cerevisiae deletion strains, locus YKL085W, strain MDH1, hits give low values 0.905 | S. cerevisiae deletion strains, locus YKL160W, strain elf1, hits give low values 0.896 | S. cerevisiae deletion strains, locus YKR001C, strain vps1, hits give low values 0.71 | S. cerevisiae deletion strains, locus YKR026C, strain gcn3, hits give low values 0.894 | S. cerevisiae deletion strains, locus YKR091W, strain srl3, hits give low values 0.901 | S. cerevisiae deletion strains, locus YLL026W, hits give low values 0.88 | S. cerevisiae deletion strains, locus YLL041C, strain sdh2, hits give low values 0.885 | S. cerevisiae deletion strains, locus YLR027C, strain aat2, hits give low values 0.875 | S. cerevisiae deletion strains, locus YLR039C, strain RIC1, hits give low values 0.63 | S. cerevisiae deletion strains, locus YLR221C, strain rsa3, hits give low values 0.891 | S. cerevisiae deletion strains, locus YLR258W, strain gsy2, hits give low values 0.869 | S. cerevisiae deletion strains, locus YLR262C, strain YPT6 (second series), hits give low values 0.46 | S. cerevisiae deletion strains, locus YLR262C, strain YPT6, hits give low values 0.562 | S. cerevisiae deletion strains, locus YLR320W, strain mms22, hits give low values 0.717 | S. cerevisiae deletion strains, locus YLR342W, strain FKS1, hits give low values 0.872 | S. cerevisiae deletion strains, locus YLR370C, strain arc18, hits give low values 0.841 | S. cerevisiae deletion strains, locus YLR384C, strain iki3, hits give low values 0.89 | S. cerevisiae deletion strains, locus YLR418C, strain cdc73, hits give low values 0.821 | S. cerevisiae deletion strains, locus YML120C, strain ndi1, hits give low values 0.878 | S. cerevisiae deletion strains, locus YML124C, strain tub3, hits give low values 0.925 | S. cerevisiae deletion strains, locus YMR058W, strain fet3, hits give low values 0.824 | S. cerevisiae deletion strains, locus YMR129W, hits give low values 0.888 | S. cerevisiae deletion strains, locus YMR205C, strain PFK2, hits give low values 0.803 | S. cerevisiae deletion strains, locus YMR223W, strain ubp8, hits give low values 0.873 | S. cerevisiae deletion strains, locus YMR231W, strain pep5, hits give low values 0.895 | S. cerevisiae deletion strains, locus YNL071W, strain lat1, hits give low values 0.75 | S. cerevisiae deletion strains, locus YNL209W, strain ssb2, hits give low values 0.913 | S. cerevisiae deletion strains, locus YNL233W, strain BNI4, hits give low values 0.869 | S. cerevisiae deletion strains, locus YNL248C, strain rpa49, hits give low values 0.858 | S. cerevisiae deletion strains, locus YNL271C, strain bni1, hits give low values 0.91 | S. cerevisiae deletion strains, locus YNL298W, strain CLA4, hits give low values 0.899 | S. cerevisiae deletion strains, locus YNL307C, strain MCK1, hits give low values 0.874 | S. cerevisiae deletion strains, locus YNL322C, strain KRE1 (second series), hits give low values 0.888 | S. cerevisiae deletion strains, locus YNR049C, strain mso1, hits give low values 0.889 | S. cerevisiae deletion strains, locus YOL147C, strain pex11, hits give low values 0.924 | S. cerevisiae deletion strains, locus YOR001W, strain rrp6, hits give low values 0.794 | S. cerevisiae deletion strains, locus YOR070C, strain gyp1, hits give low values 0.913 | S. cerevisiae deletion strains, locus YOR083W, strain WHI5, hits give low values 0.884 | S. cerevisiae deletion strains, locus YOR106W, strain vam3, hits give low values 0.866 | S. cerevisiae deletion strains, locus YOR184W, strain ser1, hits give low values 0.754 | S. cerevisiae deletion strains, locus YOR265W, strain rbl2, hits give low values 0.891 | S. cerevisiae deletion strains, locus YOR270C, strain vph1, hits give low values 0.469 | S. cerevisiae deletion strains, locus YOR290C, strain snf2, hits give low values 0.803 | S. cerevisiae deletion strains, locus YPL051W, strain arl3, hits give low values 0.729 | S. cerevisiae deletion strains, locus YPL078C, strain atp4, hits give low values 0.79 | S. cerevisiae deletion strains, locus YPL240C, strain hsp82, hits give low values 0.901 | S. cerevisiae deletion strains, locus YPR141C, strain kar3, hits give low values 0.905 | S. cerevisiae deletion strains, strain wtn01, hits give low values 0.891
